# Values without a mark were called inactive. Records with an inconclusive call do not appear. A call without a number means that no potency is given here. The source made the active and inactive calls. Unless noted, the call rests on the fitted dose curve; in most records, active means well fitted curve in the direction sought with a large enough effect in the repeat runs; inconclusive means weak or mixed curves; inactive means no such curve, though single readings can be large; an effect the other way counts as inactive or inconclusive.
# Tests used:
# [1] = qHTS assay to identify small molecule antagonists of the androgen receptor (AR) signaling pathway using the MDA cell line in the presence of 0.5 nM R1881 - cell viability counter screen (AID 1259242); further: nearly all actives have a fitted effect of over 45% in size; further: potency means the concentration at half of the fitted maximal effect
# In short: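 qHTS format. MDA-kb2 (MMTV-luc, AR/GR responsive) + cpd + 0.5 nM R1881 final, 16 hr 37C/0% CO2 → CellTiter-Fluor 30 min → fluorescence intensity.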
# [2] = qHTS assay to identify small molecule HDAC inhibitors (AID 1259364); further: potency means the concentration at half of the fitted maximal effect;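 further: wild-type HCT-116 cells with endogenous class I/II HDAC activity; nearly all actives have a fitted effect of over 45% in size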; on activity change, negative = inhibition: top concentration of the series differs between compounds
# In short: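 Quantitative high-throughput format: overnight-seeded HCT-116 cells got compounds for 2 hr at 37C; HDAC-Glo I/II reagent added, 30 min RT, luminescence measured.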
# [3] = qHTS assay to identify small molecule HDAC inhibitors - cell viability counter screen (AID 1259365); further: series mostly up to about 92 µM; nearly all actives have a fitted effect of over 50% in size
# In short: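 Counter screen in wild-type HCT-116 cells: compounds dissolved in DMSO are pin-transferred onto overnight-plated cells and left 2hr at 37C. ATP-based CellTiter-Glo luminescence then measures viable cells.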
# [4] = qHTS assay to identify small molecule agonists of the sonic hedgehog signaling (Shh) pathway - cell viability counter screen (AID 1259366); further: nearly all actives have a fitted effect of over 50% in size; further: potency means the concentration at half of the fitted maximal effect
# In short: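 Cells are plated at 2,000 per well and left 4hr at 37C, 5% CO2 before compound addition. After 23hr of treatment, CellTiter-Fluor reagent is added for 1hr at 37C and fluorescence is measured.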
# [5] = qHTS assay to identify small molecule agonists of the sonic hedgehog signaling (Shh) pathway (AID 1259368; calls by dose curve;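 further: NIH/3T3-derived 3T3Gli1-Luc cells carrying a stable Gli1-driven firefly luciferase reporter; series mostly up to about 92 µM; nearly all actives have a fitted effect of over 15% in size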)
# In short: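 Quantitative high-throughput format using a Gli1-driven firefly luciferase reporter line derived from NIH/3T3 cells. After a 24 hr compound treatment at 37 C and 5% CO2, luminescence reported Gli1 response element activity.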
# [6] = qHTS assay to identify small molecule antagonists of the sonic hedgehog signaling (Shh) pathway (AID 1259369; calls by dose curve; further: nearly all actives have a fitted effect of over 45% in size; further: potency means the concentration at half of the fitted maximal effect)
# In short: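 Stable Gli1-Luc reporter NIH/3T3 clone; quantitative HTS in stimulated mode with conditioned medium. Luminescence measured after 24hr compound treatment at 37 C.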
# [7] = biological target: Estrogen receptor beta (Homo sapiens) (UniProt Q92731); experiment: qHTS assay to identify small molecule antagonists of the estrogen receptor beta (ER-beta) signaling pathway (AID 1259378; active means well fitted inhibition curve with a large enough effect in the signal ratio in the repeat runs, not every such curve was filed as active; the % refers to the signal ratio; further: potency means the concentration at half of the fitted maximal effect)
# In short: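 Antagonist mode: compounds added to beta-lactamase reporter HEK293T ER-beta-UAS cells stimulated with E2 (1nM final), 16 hr at 37C. LiveBLAzer B/G FRET substrate, 2 hours room temperature, fluorescence read-out.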
# [8] = qHTS assay to identify small molecule agonists of the androgen receptor (AR) signaling pathway in the presence of an antagonist - cell viability counter screen (AID 1259379); further: nearly all actives have a fitted effect of over 25% in size; further: potency means the concentration at half of the fitted maximal effect;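 on activity change, negative = cytotoxicity: MDA-kb2 human breast cancer cells carrying an MMTV luciferase reporter; series mostly up to about 92 µM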
# In short: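 Nilutamide-containing (3.0uM final) MDA-kb2 cultures, 3,000 cells/well, were treated with compounds across 15 concentrations. After 16 hr at 37C with no CO2, cell viability was determined by CellTiter-Fluor fluorescence in the luciferase assay wells.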
# [9] = qHTS assay to identify small molecule agonists of the estrogen receptor beta (ER-beta) signaling pathway - cell viability counter screen (AID 1259380); further: nearly all actives have a fitted effect of over 30% in size; further: potency means the concentration at half of the fitted maximal effect
# In short: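 Steps: plate ER-beta-UAS-bla HEK293T cells, rest 6 hr; add compounds in DMSO; incubate 16 hr at 37C, 5% CO2; add FRET substrate 2 hr; add CellTiter-Glo, wait 30 min at room temperature; read luminescence.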
# [10] = qHTS assay to identify small molecule antagonists of the estrogen receptor beta (ER-beta) signaling pathway - cell viability counter screen (AID 1259382); further: nearly all actives have a fitted effect of over 55% in size; further: potency means the concentration at half of the fitted maximal effect;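 on activity change, negative = cytotoxicity: HEK293T cells carrying ER-beta-UAS-bla reporter stimulated with estradiol; series mostly up to about 92 µM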
# In short: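 Viability is scored by CellTiter-Glo luminescence (30 min, room temperature) in ER-beta-UAS-bla HEK293T wells already read for reporter fluorescence. Compound exposure lasts 16 hr at 37C alongside 1nM 17-beta-estradiol in charcoal-stripped serum medium.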
# [11] = qHTS assay to identify small molecule agonists or antagonists of the thyroid stimulating hormone receptor (TSHR) signaling pathway - wild type cell line counter screen (AID 1259384; calls by dose curve)
# In short: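 Counter screen in untransfected Hek293: compounds (15-point titration, triplicate) plus phosphodiesterase inhibitor Ro20-1724 added after 18 h plating; 30 min RT. Intracellular cAMP via competitive d2/cryptate immunoassay, 1 h incubation.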
# [12] = biological target: Thyrotropin receptor (Homo sapiens) (UniProt P16473); experiment: qHTS assay to identify small molecule antagonists of the thyroid stimulating hormone receptor (TSHR) signaling pathway (AID 1259385; calls by dose curve; further: nearly all actives have a fitted effect of over 20% in size; further: potency means the concentration at half of the fitted maximal effect)
# In short: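 Antagonist mode: compound-treated TSHR-expressing HEK293 cells were stimulated with 1.5 ng/mL TSH (final) in presence of Ro20-1724 for 30 min at RT. HTRF cAMP detection after 1 h; each compound tested at 15 concentrations, triplicate.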
# [13] = qHTS assay to identify small molecule antagonists of the sonic hedgehog signaling (Shh) pathway - cell viability counter screen (AID 1259367); further: nearly all actives have a fitted effect of over 55% in size; further: potency means the concentration at half of the fitted maximal effect
# In short: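 CellTiter-Fluor signal in conditioned medium-stimulated 3T3 Gli1-Luc cells, 23 hr compound exposure, 37C.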
# [14] = biological target: Estrogen receptor beta (Homo sapiens) (UniProt Q92731); experiment: qHTS assay to identify small molecule agonists of the estrogen receptor beta (ER-beta) signaling pathway (AID 1259377; active means well fitted activation curve with a large enough effect in the signal ratio in the repeat runs, not every such curve was filed as active; the % refers to the signal ratio)
# In short: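 Agonist mode cell assay in GripTite HEK293T cells expressing an ER-beta fusion that drives beta-lactamase from an Upstream Activator Sequence; 16 hr compound exposure at 37C, then 2 h LiveBLAzer B/G FRET substrate at room temperature, fluorescence read-out.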
# [15] = biological target: Estrogen receptor (Homo sapiens) (UniProt P03372); experiment: qHTS assay to identify small molecule agonists of the estrogen receptor alpha (ER-alpha) signaling pathway in the presence of an antagonist (AID 1259383; calls by dose curve; further: top concentration of the series differs between compounds; nearly all actives have a fitted effect of over 15% in size)
# In short: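 Readout was ERE-driven luciferase luminescence in VM7Luc4E2 cells, which express full-length ER-alpha endogenously. Compounds were tested at 15 concentrations for 22hr alongside 10.0nM ICI-182,780 (final concentration).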
# [16] = biological target: Estrogen receptor (Homo sapiens) (UniProt P03372); experiment: qHTS assay to identify small molecule antagonists of the estrogen receptor alpha (ER-alpha) signaling pathway using the BG1 cell line in the presence of 0.1 nM 17-beta-estradiol (AID 1259244); further: nearly all actives have a fitted effect of over 50% in size
# In short: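 Reporter is a stably transfected luciferase under four estrogen responsive elements in VM7Luc4E2 cells expressing native full-length ER-alpha; inhibition of 0.1 nM (final) 17beta-estradiol-driven signal over 22 h is read by luminescence.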
# Estrogen receptor (Homo sapiens), sequence (P03372 whole entry, looked up): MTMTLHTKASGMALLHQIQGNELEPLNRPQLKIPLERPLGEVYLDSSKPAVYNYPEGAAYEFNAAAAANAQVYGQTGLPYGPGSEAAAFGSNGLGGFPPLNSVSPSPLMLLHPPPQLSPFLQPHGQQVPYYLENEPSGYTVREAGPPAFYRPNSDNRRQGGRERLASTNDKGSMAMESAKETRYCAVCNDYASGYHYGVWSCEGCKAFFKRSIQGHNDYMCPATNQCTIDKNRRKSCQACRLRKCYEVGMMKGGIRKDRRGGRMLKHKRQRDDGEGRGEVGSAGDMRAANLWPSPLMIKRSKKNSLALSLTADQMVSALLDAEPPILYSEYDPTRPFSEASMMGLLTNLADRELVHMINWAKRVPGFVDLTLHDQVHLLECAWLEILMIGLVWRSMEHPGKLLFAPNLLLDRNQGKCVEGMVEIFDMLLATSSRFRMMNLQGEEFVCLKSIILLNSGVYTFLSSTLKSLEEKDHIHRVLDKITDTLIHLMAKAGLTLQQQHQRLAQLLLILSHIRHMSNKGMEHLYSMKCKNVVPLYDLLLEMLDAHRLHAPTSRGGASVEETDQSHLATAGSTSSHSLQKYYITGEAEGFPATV
# Thyrotropin receptor (Homo sapiens), sequence (P16473 whole entry, looked up): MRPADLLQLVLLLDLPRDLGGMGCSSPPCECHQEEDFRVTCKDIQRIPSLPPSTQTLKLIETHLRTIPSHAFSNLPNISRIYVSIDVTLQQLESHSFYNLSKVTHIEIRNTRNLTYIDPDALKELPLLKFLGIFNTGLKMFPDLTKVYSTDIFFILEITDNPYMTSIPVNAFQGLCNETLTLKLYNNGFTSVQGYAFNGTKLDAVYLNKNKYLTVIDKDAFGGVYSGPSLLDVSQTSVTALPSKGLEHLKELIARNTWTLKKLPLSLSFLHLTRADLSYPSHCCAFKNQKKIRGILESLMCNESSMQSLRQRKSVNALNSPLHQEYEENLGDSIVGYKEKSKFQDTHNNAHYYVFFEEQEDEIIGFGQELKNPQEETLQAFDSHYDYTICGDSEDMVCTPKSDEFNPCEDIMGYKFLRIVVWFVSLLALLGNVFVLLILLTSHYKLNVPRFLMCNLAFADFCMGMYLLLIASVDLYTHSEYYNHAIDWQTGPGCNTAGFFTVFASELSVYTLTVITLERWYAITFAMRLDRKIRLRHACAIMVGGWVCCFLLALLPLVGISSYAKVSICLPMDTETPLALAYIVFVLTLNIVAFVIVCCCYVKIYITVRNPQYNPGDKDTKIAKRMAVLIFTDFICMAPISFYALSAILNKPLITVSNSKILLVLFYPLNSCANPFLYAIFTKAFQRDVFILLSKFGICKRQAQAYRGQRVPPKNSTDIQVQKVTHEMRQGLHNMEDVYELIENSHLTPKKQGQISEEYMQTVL
# Estrogen receptor beta (Homo sapiens), sequence (Q92731 whole entry, looked up, the tested form may be a part): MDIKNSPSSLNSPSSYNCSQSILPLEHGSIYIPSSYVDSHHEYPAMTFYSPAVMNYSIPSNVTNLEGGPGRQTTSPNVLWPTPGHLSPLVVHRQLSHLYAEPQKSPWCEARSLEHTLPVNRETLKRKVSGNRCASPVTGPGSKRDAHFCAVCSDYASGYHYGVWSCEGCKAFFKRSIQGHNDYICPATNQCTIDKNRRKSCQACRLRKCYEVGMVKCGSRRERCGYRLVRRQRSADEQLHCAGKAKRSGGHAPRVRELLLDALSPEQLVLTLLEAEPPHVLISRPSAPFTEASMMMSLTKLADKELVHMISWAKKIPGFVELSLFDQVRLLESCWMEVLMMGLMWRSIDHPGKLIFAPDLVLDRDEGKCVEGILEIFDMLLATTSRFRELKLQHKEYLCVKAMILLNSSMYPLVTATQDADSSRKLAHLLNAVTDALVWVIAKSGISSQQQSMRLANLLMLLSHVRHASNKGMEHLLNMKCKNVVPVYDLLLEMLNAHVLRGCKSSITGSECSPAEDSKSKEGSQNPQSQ
structure (smiles),measurement,setting,value
CN1CCC[C@@H]1CCO[C@](C)(c1ccccc1)c1ccc(Cl)cc1,Potency,[1],26.6 µM (active)
same,Potency,[2],inactive
same,Potency,[3],inactive
same,Potency,[4],23.7 µM (active)
same,Potency,[5],inactive
same,Potency,[6],26.6 µM (active)
same,Potency,[7],18.8 µM (active)
same,Potency,[8],29.8 µM (active)
same,Potency,[9],23.7 µM (active)
same,Potency,[10],21.1 µM (active)
same,outcome,[11],inactive
same,Potency,[12],29.8 µM (active)
C=C(C)C(=O)OCCCCCCCCCC,Potency,[1],inactive
same,Potency,[2],inactive
same,Potency,[3],inactive
same,Potency,[13],54.9 µM (active)
same,Potency,[5],inactive
same,Potency,[6],13.8 µM (active)
same,Potency,[14],inactive
same,Potency,[8],inactive
same,Potency,[9],inactive
same,Potency,[10],inactive
same,Potency,[15],inactive
same,outcome,[11],inactive
same,Potency,[12],inactive
Oc1cc(Cl)cc(Cl)c1Cl,Potency,[1],inactive
same,Potency,[2],inactive
same,Potency,[3],inactive
same,Potency,[4],inactive
same,Potency,[5],inactive
same,Potency,[6],31.4 µM (active)
same,Potency,[9],31.4 µM (active)
same,Potency,[10],inactive
same,Potency,[15],inactive
same,outcome,[11],inactive
same,Potency,[12],inactive
O=C(O)O,"viability change, negative = cytotoxic",[1],0.635% [at 8.39 µM]
same,"activity change, negative = inhibition",[16],-65% [at 8.39 µM]
same,"activity change, negative = inhibition",[2],2.76% [at 8.39 µM]
same,"activity change, negative = cytotoxicity",[3],-4.12% [at 8.39 µM]
same,"viability change, negative = cytotoxic",[4],1.19% [at 8.39 µM]
same,"viability change, negative = cytotoxic",[13],-2.57% [at 8.39 µM]
same,activity change,[5],"0.72% [at 8.39 µM, stronger effect = higher value]"
same,"activity, negative = inhibition",[7],1.94% [at 8.39 µM]
same,"activity change, negative = cytotoxicity",[9],-10.9% [at 8.39 µM]
same,"activity change, negative = cytotoxicity",[10],-30.1% [at 8.39 µM]
same,activation,[15],10.5% [at 8.39 µM]
same,cAMP activity change,[11],-3.34% [at 8.39 µM]
same,"activity change, negative = inhibition",[12],0.713% [at 8.39 µM]
CC/C=C\CCCCCO,Potency,[1],inactive
same,Potency,[2],inactive
same,Potency,[3],inactive
same,Potency,[4],inactive
same,Potency,[5],inactive
same,Potency,[6],inactive
same,Potency,[14],inactive
same,Potency,[7],inactive
same,Potency,[8],inactive
same,Potency,[9],inactive
same,Potency,[10],inactive
same,outcome,[11],inactive
same,Potency,[12],inactive
CCCCN(CCCC)CC(O)c1cc(Cl)cc2c1-c1ccc(Cl)cc1/C2=C/c1ccc(Cl)cc1 (centres undefined),Potency,[1],inactive
same,Potency,[16],inactive
same,Potency,[2],inactive
same,Potency,[3],inactive
same,Potency,[4],26.6 µM (active)
same,Potency,[5],inactive
same,Potency,[14],inactive
same,Potency,[8],inactive
same,Potency,[9],29.8 µM (active)
same,Potency,[15],inactive
same,outcome,[11],inactive
same,Potency,[12],inactive
O=c1[nH]c2ccccc2n1CCCN1CCN(C(c2ccccc2)c2ccccc2)CC1,Potency,[1],inactive
same,Potency,[2],inactive
same,Potency,[3],inactive
same,Potency,[5],inactive
same,Potency,[6],3.35 µM (active)
same,Potency,[9],11.9 µM (active)
same,outcome,[11],inactive
same,Potency,[12],inactive
Fc1ccc(C(c2ccc(F)cc2)N2CCNCC2)cc1,Potency,[1],inactive
same,Potency,[16],inactive
same,Potency,[2],inactive
same,Potency,[3],inactive
same,Potency,[5],inactive
same,Potency,[6],2.98 µM (active)
same,Potency,[14],inactive
same,Potency,[7],inactive
same,Potency,[10],inactive
same,Potency,[15],inactive
same,outcome,[11],inactive
same,Potency,[12],inactive
CN1CCN(Cc2cc(-c3ccc4[nH]c(=O)oc4c3)co2)[C@@H](c2ccc(F)cc2)C1,Potency,[1],inactive
same,Potency,[2],inactive
same,Potency,[3],inactive
same,Potency,[5],inactive
same,Potency,[6],4.16 µM (active)
same,Potency,[9],13.2 µM (active)
same,Potency,[10],inactive
same,Potency,[15],inactive
same,outcome,[11],inactive
same,Potency,[12],inactive
COCCOc1cc2cc(C(=O)NC3CCN(C(C)C)CC3)n(CC(=O)Nc3ccc(Cl)cn3)c2cn1,Potency,[1],inactive
same,Potency,[2],inactive
same,Potency,[3],inactive
same,Potency,[4],inactive
same,Potency,[13],inactive
same,Potency,[5],inactive
same,Potency,[6],15.2 µM (active)
same,Potency,[14],inactive
same,Potency,[7],inactive
same,Potency,[9],inactive
same,Potency,[10],inactive
same,outcome,[11],inactive
same,Potency,[12],inactive
O=c1oc2cc(O)ccc2c2oc3cc(O)ccc3c12,Potency,[1],inactive
same,Potency,[2],9.29 µM (active)
same,Potency,[13],inactive
same,Potency,[6],13.1 µM (active)
same,Potency,[8],inactive
same,Potency,[9],37 µM (active)
same,Potency,[10],inactive

# Source: PubChem BioAssay (Tox21)
